Common to all, as to assay: DAPPL (digital affinity profiling via proximity ligation, sequencing); 10 mM Tris-HCl pH 7.5, 50 mM NaCl, 1 mM DTT, 4% glycerol, room temperature, 30 min; GST-TFs on glutathione beads, 16-mer random dsDNA library, 0.1% formaldehyde crosslink after washing; high values mean tight binding
What all share (conditions): protein: recombinant; tags: N-terminal GST; dsDNA, one strand shown

One assay deals with T1, ELK4 (Homo sapiens, UniProt P28324-2 1-405).
T1 sequence: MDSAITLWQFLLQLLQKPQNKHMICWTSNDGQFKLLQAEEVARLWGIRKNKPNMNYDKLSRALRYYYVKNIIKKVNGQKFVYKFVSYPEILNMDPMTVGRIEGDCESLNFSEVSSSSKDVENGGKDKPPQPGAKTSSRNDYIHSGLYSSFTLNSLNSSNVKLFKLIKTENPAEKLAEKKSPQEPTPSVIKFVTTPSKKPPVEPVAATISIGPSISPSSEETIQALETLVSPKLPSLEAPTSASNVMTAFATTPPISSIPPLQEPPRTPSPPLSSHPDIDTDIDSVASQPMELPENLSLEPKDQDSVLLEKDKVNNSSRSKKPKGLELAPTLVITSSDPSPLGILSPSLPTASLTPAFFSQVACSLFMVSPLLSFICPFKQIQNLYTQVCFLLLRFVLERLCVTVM
Put shortly: (§1)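 GST fusions of human transcription factors were expressed in yeast and captured with glutathione beads. Once given DNA barcodes and pooled alongside a tag-only sample, they were incubated for 30 min at room temperature with 200 nmole of a random double-stranded 16-mer DNA library in Tris/NaCl/DTT/glycerol buffer, then washed, crosslinked (0.1% formaldehyde), proximity-ligated, PCR-amplified and sequenced on an Illumina NextSeq500. The binding signal of each hexamer is its read frequency for a factor divided by its frequency for the tag-only sample.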

The target in the next assay is T2, ETV2 (Homo sapiens, UniProt O00321 1-342).
T2 sequence: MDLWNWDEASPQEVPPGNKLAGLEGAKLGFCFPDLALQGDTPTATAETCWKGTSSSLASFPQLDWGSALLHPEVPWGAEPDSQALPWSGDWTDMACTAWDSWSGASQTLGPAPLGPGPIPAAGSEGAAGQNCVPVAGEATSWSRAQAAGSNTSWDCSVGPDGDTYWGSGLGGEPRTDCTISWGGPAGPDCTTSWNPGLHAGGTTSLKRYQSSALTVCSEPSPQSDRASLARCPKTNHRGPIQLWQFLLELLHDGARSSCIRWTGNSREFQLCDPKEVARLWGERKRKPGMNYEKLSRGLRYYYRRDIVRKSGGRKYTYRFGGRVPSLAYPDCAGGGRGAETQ
The method in brief: as §1

A further assay has as its target T3, ELF3 (Homo sapiens, UniProt P78545 1-371).
T3 sequence: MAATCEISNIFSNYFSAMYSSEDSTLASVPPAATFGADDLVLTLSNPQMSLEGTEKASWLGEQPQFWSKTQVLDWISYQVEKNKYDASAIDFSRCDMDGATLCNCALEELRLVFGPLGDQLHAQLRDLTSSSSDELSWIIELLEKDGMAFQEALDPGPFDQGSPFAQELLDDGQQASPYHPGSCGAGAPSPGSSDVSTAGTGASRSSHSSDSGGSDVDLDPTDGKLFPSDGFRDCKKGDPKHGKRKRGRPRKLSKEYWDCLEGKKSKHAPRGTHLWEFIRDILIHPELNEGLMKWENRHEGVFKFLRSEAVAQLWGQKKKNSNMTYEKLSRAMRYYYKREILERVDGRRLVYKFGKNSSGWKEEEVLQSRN
Put shortly:
as §1

Another assay has as its target ETV1 (Homo sapiens, UniProt P50549 1-477). The method in brief:
as §1

The target in a further assay is T4, ERF (Homo sapiens, UniProt P50548 1-548).
T4 sequence: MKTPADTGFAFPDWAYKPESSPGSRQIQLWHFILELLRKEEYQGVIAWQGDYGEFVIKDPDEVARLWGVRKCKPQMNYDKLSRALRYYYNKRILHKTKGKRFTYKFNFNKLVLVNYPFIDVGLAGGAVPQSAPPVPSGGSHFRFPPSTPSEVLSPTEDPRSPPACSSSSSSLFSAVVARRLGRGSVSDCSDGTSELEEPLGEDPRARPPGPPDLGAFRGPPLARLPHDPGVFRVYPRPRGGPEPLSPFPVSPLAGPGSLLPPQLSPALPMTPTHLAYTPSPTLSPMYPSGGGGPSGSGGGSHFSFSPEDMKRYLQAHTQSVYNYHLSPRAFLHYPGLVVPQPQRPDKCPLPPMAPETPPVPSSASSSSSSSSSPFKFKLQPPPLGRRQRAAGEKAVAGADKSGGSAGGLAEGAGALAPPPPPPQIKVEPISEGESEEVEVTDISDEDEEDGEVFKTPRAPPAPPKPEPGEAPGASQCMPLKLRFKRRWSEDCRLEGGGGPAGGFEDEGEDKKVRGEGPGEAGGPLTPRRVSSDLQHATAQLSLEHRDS
Put shortly:
as §1

The target of the next assay is T5, ETV3L (Homo sapiens, UniProt Q6ZN32 1-361).
T5 sequence: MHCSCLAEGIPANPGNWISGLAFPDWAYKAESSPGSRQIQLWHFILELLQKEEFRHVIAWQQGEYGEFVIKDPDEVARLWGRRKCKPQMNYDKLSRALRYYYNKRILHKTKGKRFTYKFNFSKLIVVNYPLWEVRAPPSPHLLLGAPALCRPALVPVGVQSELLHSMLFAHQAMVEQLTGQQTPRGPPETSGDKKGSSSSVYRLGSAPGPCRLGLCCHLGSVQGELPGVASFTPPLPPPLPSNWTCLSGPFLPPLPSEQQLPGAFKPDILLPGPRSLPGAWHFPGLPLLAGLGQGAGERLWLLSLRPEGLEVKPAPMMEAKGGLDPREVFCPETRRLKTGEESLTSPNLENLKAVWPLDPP
The method in brief: as §1

A further assay addresses T6, ETS2 (Homo sapiens, UniProt P15036 1-469).
T6 sequence: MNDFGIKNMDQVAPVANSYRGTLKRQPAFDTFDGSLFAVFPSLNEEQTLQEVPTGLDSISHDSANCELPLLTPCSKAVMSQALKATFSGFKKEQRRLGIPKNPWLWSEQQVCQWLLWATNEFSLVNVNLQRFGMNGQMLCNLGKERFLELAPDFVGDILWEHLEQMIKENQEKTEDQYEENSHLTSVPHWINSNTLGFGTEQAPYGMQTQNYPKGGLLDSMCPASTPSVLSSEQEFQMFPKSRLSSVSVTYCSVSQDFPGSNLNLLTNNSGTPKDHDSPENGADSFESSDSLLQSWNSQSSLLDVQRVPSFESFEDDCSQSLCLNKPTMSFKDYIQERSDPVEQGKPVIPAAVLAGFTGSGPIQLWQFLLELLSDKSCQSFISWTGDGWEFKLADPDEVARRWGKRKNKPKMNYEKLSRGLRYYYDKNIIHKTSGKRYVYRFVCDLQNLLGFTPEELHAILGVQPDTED
The method in brief:
as §1

The next assay concerns the target T7, SPDEF (Homo sapiens, UniProt O95238 1-335).
T7 sequence: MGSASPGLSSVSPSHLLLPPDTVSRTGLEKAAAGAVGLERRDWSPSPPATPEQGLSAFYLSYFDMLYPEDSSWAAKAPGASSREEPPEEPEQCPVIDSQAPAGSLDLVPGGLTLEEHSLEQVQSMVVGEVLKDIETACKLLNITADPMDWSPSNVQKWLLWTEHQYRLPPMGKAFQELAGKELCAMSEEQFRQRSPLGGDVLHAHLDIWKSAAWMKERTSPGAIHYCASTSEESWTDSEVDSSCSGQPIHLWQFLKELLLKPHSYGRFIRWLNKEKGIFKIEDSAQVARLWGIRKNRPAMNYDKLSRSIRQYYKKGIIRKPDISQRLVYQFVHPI
The method in brief:
as §1

In the next assay the target is T8, ETV7 (Homo sapiens, UniProt Q9Y603 1-341).
T8 sequence: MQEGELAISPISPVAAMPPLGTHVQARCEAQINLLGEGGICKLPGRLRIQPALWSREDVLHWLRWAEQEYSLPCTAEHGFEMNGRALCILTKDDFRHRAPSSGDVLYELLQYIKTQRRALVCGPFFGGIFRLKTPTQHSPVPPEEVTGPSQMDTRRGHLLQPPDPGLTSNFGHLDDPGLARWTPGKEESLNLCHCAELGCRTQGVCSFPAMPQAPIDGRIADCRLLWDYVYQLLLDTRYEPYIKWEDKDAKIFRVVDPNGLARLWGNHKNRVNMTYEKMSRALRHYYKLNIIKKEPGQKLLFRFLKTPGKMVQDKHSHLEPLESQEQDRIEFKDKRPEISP
The method in brief: as §1

Another assay concerns the target T9, ETV3 (Homo sapiens, UniProt P41162-2 1-143).
T9 sequence: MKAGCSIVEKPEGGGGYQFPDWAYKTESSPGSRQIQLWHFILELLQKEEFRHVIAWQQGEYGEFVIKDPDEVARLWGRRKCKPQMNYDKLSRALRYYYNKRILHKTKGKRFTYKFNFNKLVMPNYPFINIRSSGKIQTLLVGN
Put shortly:
as §1

Consider one sequence from article PMC7862700, “An all-to-all approach to the identification of sequence-specific readers for epigenetic DNA modifications on cytosine”.

Sequence of ETV1 (P50549 whole entry): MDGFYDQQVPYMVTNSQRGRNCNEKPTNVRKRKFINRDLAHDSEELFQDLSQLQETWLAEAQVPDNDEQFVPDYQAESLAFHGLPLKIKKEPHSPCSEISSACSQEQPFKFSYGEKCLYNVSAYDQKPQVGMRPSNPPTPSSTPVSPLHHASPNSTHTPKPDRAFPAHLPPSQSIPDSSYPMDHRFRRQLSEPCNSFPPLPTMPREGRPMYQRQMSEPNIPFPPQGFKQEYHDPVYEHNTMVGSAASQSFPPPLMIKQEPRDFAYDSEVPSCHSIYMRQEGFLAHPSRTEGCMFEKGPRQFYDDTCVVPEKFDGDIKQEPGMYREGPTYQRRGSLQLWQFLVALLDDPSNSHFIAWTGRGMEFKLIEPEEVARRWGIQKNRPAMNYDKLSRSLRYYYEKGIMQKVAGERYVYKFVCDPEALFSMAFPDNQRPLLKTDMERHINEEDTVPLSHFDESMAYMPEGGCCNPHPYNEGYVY

For the sequence CGATGC, the binding signal was 1.07 fold enrichment (6-mer frequency, TF over GST control) in the assay with ELK4; 1.15 fold enrichment (6-mer frequency, TF over GST control) with ETV2; 1.2 fold enrichment (6-mer frequency, TF over GST control) with ELF3; 1.03 fold enrichment (6-mer frequency, TF over GST control) with ETV1; 1.07 fold enrichment (6-mer frequency, TF over GST control) with ERF; 1.18 fold enrichment (6-mer frequency, TF over GST control) in the assay with ETV3L. Besides, the binding signal with ETS2 is 1.06 fold enrichment (6-mer frequency, TF over GST control); with SPDEF, 1.07 fold enrichment (6-mer frequency, TF over GST control); with ETV7, 1.04 fold enrichment (6-mer frequency, TF over GST control); with ETV3, 1.17 fold enrichment (6-mer frequency, TF over GST control).
